Consider 17 compounds from paper PMC5540273 (PLoS ONE, 2017).

Each structure is given as a SMILES string.

Common to all, as to conditions: concentration: 1 μM,replicates: in singlicate; n = 1
The test system of test [1] is T1, MLK1.
T1 construct: gene MAP3K9

The test system of test [2] is MLK2.
The subject of test [3] is MLK3.
Test [4] deals with MRCKA.
In test [5] the test system is T2, MRCKB.
T2 construct: gene CDC42BPB

Test [6] has as its system MST1R.
Test [7] has as its system T3, MST1.
T3 construct: gene STK4

In test [8] the test system is T4, MST2.
T4 construct: gene STK3

In test [9] the test system is T5, MST3.
T5 construct: gene STK24

The test system of test [10] is MST4.
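Note: KINOMEscan kinase panel screen.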

Take `CN(c1cccc(CNc2nc(Nc3ccc4c(c3)CC(=O)N4)ncc2C(F)(F)F)c1)S(C)(=O)=O`: the “%Inh” value in [1] was determined as 93.3%; in test [2] it was 82%; in test [3], 87%; in [4] it was 0%; in test [5], 0%; in [6], 15%. For the same compound, the “%Inh” value came out at 0% in test [7], 10% in test [8], 16% in test [9] and 2% in [10].

Regarding `NC(=O)c1ccc(-c2cc3ncnc(SCC(=O)O)c3s2)cc1`, the “%Inh” value is on record as 0% in [1]; 0% in test [2]; 0% in test [3]; 0% in test [4]; 0% in [5]; 21% in test [6]. Further, the “%Inh” value in test [7], in test [8], in [9] and in test [10] was 0% throughout.

Regarding `CCCC(=O)Nc1n[nH]c2ncccc12` [SB-601436], the “%Inh” value in test [1] is given as 0%; in [2] it was 0%; in [3], 1%; in test [4] it was 0%; in [5], 0%; in test [6], 12%. Further, the “%Inh” value in test [7], in test [8], in test [9] and in [10] was 0% each time.

Regarding `CN(c1ccc2c(c1)nc(NCc1ccc(F)cc1)n2C)c1ccnc(Nc2ccc(CS(C)(=O)=O)cc2)n1.Cl` [GW813244], the “%Inh” value is reported as 24% in test [1]; 44% in [2]; 0% in [3]; 6% in test [4]; 0% in test [5]; 0% in [6]. For the same compound, the “%Inh” value is reported as 16% in [7], 0% in test [8], 1% in [9] and 3% in test [10].

For `Cn1ccc2ncnc(Oc3ccc(NC(=O)Nc4cccc(C(F)(F)F)c4)c(F)c3)c21`, the “%Inh” value in test [1] worked out at 21%; in [2], 0%; in [3], 32%; in test [4], 4%; in [5], 0%; in test [6], 19%. The “%Inh” value in [7], in test [8], in test [9] and in test [10] was 0% throughout.

As to `C[C@@H](Oc1cc(-n2cnc3ccc(-c4ccncc4)cc32)sc1C(N)=O)c1ccccc1Cl` [GSK483724], the “%Inh” value stood at 0% in test [1]; 23% in test [2]; 31% in test [3]; 0% in [4]; 10% in test [5]; 44% in [6]. Further, the “%Inh” value in test [7] is 24%; in [8], 21%; in [9], 0%; in [10] it was 0%.

As to `COC(=O)c1cccc(NC(=O)NC2CCN(c3ccnc(NCc4ccc(F)cc4)n3)CC2)c1` [GSK1379860], the “%Inh” value in test [1] was 0%; in test [2], 0%; in [3], 0%; in test [4] it was 12%; in test [5], 0%; in test [6] it was 31%. Besides, the “%Inh” value in test [7], in test [8], in test [9] and in [10] was 0% in each case.

Consider `COc1cc2c(Nc3ccc(NC(=O)c4ccccc4)cc3)ncnc2cc1OCCCN1CCOCC1` [GSK301329], for which the “%Inh” value turned out to be 0% in test [1]; 0% in [2]; 13% in test [3]; 0% in test [4]; 0% in [5]; 43% in [6]. The “%Inh” value in test [7] worked out at 16%; in test [8] it was 0%; in test [9] it was 0%; in test [10], 10%.

For the compound `CCn1c(-c2nonc2N)nc2cncc(CNC3CCNCC3)c21.Cl` [SB-747651], the “%Inh” value in test [1] turned out to be 3%; in [2] it was 0%; in [3], 0%; in test [4] it was 7%; in test [5] it was 4%; in [6], 31%. The “%Inh” value was found to be 19% in test [7], 0% in test [8], 0% in [9] and 0% in test [10].

Consider `Cc1cccc2c(-c3ccncc3)c(-c3ccc(F)cc3)nn12.Cl` [GW461487], for which the “%Inh” value in [1] came out at 0%; in test [2], 0%; in test [3], 0%; in test [4], 0%; in test [5], 4%; in test [6], 44%. For the same compound, the “%Inh” value in test [7] came to 90.4%; in [8], 46%; in test [9] it was 16%; in test [10], 0%.

`CCOC(=O)N1CCC(n2cnc(-c3ccc(F)cc3)c2-c2ccnc(N)n2)CC1` [SB-219952]: the “%Inh” value in test [1] turned out to be 4%; in test [2], 0%; in test [3], 27%; in [4] it was 20%; in test [5], 3%; in test [6], 0%. The “%Inh” value is 20% in test [7], 0% in [8], 44% in test [9] and 0% in test [10].

With `O=C(NOCC1CC1)c1cc(Br)c(F)c(F)c1Nc1ccc(I)cc1Cl`, the “%Inh” value was found to be 0% in test [1]; 0% in test [2]; 0% in test [3]; 0% in test [4]; 0% in test [5]; 31% in [6]. Further, the “%Inh” value in test [7] turned out to be 3%; in test [8], 6%; in test [9], 18%; in test [10] it was 0%.

For `CN(c1ccccc1CNc1nc(Nc2ccc3c(c2)CC(=O)N3)ncc1C(F)(F)F)S(C)(=O)=O`, the “%Inh” value is recorded as 95.4% in test [1]; 77% in test [2]; 92.9% in [3]; 0% in test [4]; 0% in test [5]; 65% in test [6]. Further, the “%Inh” value amounted to 14% in test [7], 70% in test [8], 30% in test [9] and 77% in test [10].

As for `CCN1CCN(CCCC(=O)Nc2n[nH]c3nc(-c4ccc(O)cc4)c(Br)cc23)CC1` [SB-731579], the “%Inh” value is 0% in test [1]; 0% in [2]; 0% in test [3]; 0% in test [4]; 0% in [5]; 17% in test [6]. Besides, the “%Inh” value in [7] came out at 2%; in [8] it was 57%; in test [9], 0%; in test [10] it was 60%.

As to `Cc1ccc(CC(=O)N2CCc3cc(-c4cn(C)c5ncnc(N)c45)ccc32)cc1` [GSK2634758], the “%Inh” value in [1] was 15%; in test [2], 17%; in test [3], 24%; in test [4] it was 0%; in test [5] it was 9%; in test [6], 39%. In addition, the “%Inh” value was determined as 94.9% in [7], 58% in test [8], 56% in [9] and 35% in test [10].

For `NC(=O)Nc1sc(-c2ccc(F)cc2)cc1C(N)=O` [GW789449], the “%Inh” value is 39% in [1]; 25% in test [2]; 35% in [3]; 0% in test [4]; 0% in test [5]; 0% in [6]. Moreover, the “%Inh” value in test [7] worked out at 37%; in [8] it was 49%; in [9], 21%; in test [10], 25%.

For `N#Cc1cccc(C(=O)NC2CCN(c3ccnc(Nc4ccc(F)cc4)n3)C2)c1` (centres unmarked) [GSK1379708], the “%Inh” value in test [1] came out at 1%; in test [2] it was 0%; in test [3] it was 9%; in test [4] it was 6%; in test [5], 0%; in test [6], 39%. Also, the “%Inh” value worked out at 2% in test [7], 0% in test [8], 0% in test [9] and 0% in [10].
